Laboratory results from PubChem BioAssay.
Several values for one entry are separate records, joined by “and”; a condition that tells them apart may be missing. Identical values can stand only once. Activity calls are given as the source filed them. Unless noted, the rule behind the calls is not given here.

Key:
[1] = differential killing of epithelial or mesenchymal cells, primary screen, imaging, PC-3E GFP, TEM4-18 mCherry, co-culture (AID 1345086;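 active = compounds killing one labelled cell type while sparing the other, by normalised counts and ratio limits, not self-fluorescent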;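 for all read-outs here: cells exposed to compound for 72 h before imaging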;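 for red/green cell ratio (normalised): normalised mesenchymal count divided by normalised epithelial count so high means epithelial killing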); conditions: imaging cell counts, at 1 µM; for red/green cell ratio (normalised): actives lie on both sides
[2] = test system: Neuropilin-2 / VEGF-C interaction (human); assay: inhibitors of NRP2–VEGF-C binding, biochemical, microplate binding format, z-score (AID 743281); conditions: microplate NRP2/VEGF-C binding assay; stronger effect = lower value
[3] = modulation of C. elegans fzo-1 (AID 1259413);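 note: fzo-1 mutant C. elegans worms in liquid wells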; conditions: C. elegans fzo-1 modulator screen, mean read-out; stronger effect = higher value
[4] = liver-stage malaria parasite growth inhibition, primary screen, cell-based, HepG2, luciferase luminescence, HepG2 viability (AID 624349; in the data active = parasite load remaining mostly below about 12%, no sharp cut-off; inactive = mostly above about 10%;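 note: 100% = mean of DMSO negative control wells on the same plate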); conditions: P. berghei liver stage in HepG2, luciferase luminescence, concentration not given here; parasite load remaining: stronger effect = lower value; viability: measured here: HepG2 viability without parasites
[5] = Cy5 fluorescence interference with SSB-bound oligo, artefact control for HCV NS3 helicase inhibitor project, biochemical, NIH Clinical Collection, E. coli SSB (AID 743268)
[6] = test system: Hepatitis C virus NS3 helicase; assay: HCV NS3 helicase inhibitors, primary screen, biochemical, fluorescence polarization, NIH Clinical Collection (AID 743270); conditions: NS3 helicase binding to Cy5-dT15 DNA, stronger effect = higher value, concentration not given here
[7] = target: Single-stranded DNA-binding protein (Escherichia coli (strain K12)) (UniProt P0AGE0); assay: E. coli SSB displacement from DNA, counter-screen for HCV NS3 helicase inhibitor project, biochemical, fluorescence polarization, NIH Clinical Collection (AID 743271; in the data active = inhibition above about 28%); conditions: stronger effect = higher value, concentration not given here
[8] = fluorescence interference in NS3h assay format, artefact control for HCV NS3 helicase inhibitor project, biochemical, NIH Clinical Collection (AID 743272); conditions: fluorescence interference counterscreen, stronger effect = lower value;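 note: HCV NS3 helicase with a Cy5 labelled single stranded DNA probe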
[9] = test system: Aerobactin synthetase IucA (Klebsiella pneumoniae hvKP1); assay: Biochemical IucA enzyme inhibition primary screen of the Spectrum library (AID 1346200); conditions: malachite green pyrophosphate, A620, at 8 µM, stronger effect = lower value;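 note: 100% = wells without compound and 0% = wells lacking enzyme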
[10] = counts scaled to control wells, 1 = unselective
[11] = measured here: epithelial PC-3E GFP cell survival
[12] = measured here: mesenchymal TEM4-18 mCherry cell survival

CCC(C)C1C(=O)OC(C(C)C)C(=O)N(C)C(C(C)C)C(=O)OC(C(C)C)C(=O)N(C)C(C(C)C)C(=O)OC(C(C)C)C(=O)N1C (stereo unspecified)
red/green cell ratio (normalised) [1, 10]: 0.98 (inactive) and 0.86 (inactive)
normalised cell number [1, 11]: 1.02 and 0.67
normalised cell number [1, 12]: 1 and 0.58

C=C(C)CN1CC[C@]23c4c5ccc(O)c4O[C@H]2c2[nH]c4ccccc4c2CC3(O)C1C5 (stereo partly specified)
outcome [2]: inactive
mean signal [3]: 243 (inactive)

C[C@]12CCC3C(CC[C@@H]4CC(=O)CC[C@]34C)C1CCC2=O (stereo partly specified)
red/green cell ratio (normalised) [1]: 1.04 (inactive)
normalised cell number [1, 11]: 0.88
normalised cell number [1, 12]: 0.91

Nc1ccc(-c2ccccc2)cc1
red/green cell ratio (normalised) [1, 10]: 1.07 (inactive)
normalised cell number [1, 11]: 0.96
normalised cell number [1, 12]: 1.03

CC12CC[C@H](O)CC1=CC[C@@H]1[C@@H]2CCC2(C)[C@H]1CC[C@]2(C)O (stereo partly specified)
outcome [2]: inactive
mean signal [3]: 278 (inactive)

CCSCCC(N)C(=O)O (stereo unspecified)
red/green cell ratio (normalised) [1]: 0.84 (inactive)
normalised cell number [1, 11]: 1.26
normalised cell number [1, 12]: 1.06

CC(C)[C@@H]1CC[C@](O)(CCl)[C@@H]2C(=O)OCC(C(=O)O)=C[C@H]21
red/green cell ratio (normalised) [1, 10]: 0.96 (inactive)
normalised cell number [1, 11]: 1
normalised cell number [1, 12]: 0.96

C[C@]12C=CC(=O)C=C1CCC1C2CC[C@]2(C)C(=O)CCC12 (stereo partly specified)
red/green cell ratio (normalised) [1]: 1.05 (inactive)
normalised cell number [1, 11]: 1.06
normalised cell number [1, 12]: 1.12

CN1CC[C@]2(c3cccc(O)c3)Cc3nc4ccccc4cc3C[C@H]2C1
parasite load remaining [4]: 54.3% (inactive)
viability [4]: 65.5%
fluorescence ratio [5]: 0.96 (inactive)
inhibition [6]: -8.08% (inactive)
inhibition [7]: -1.97% (inactive)
fluorescence ratio [8]: 0.98 (inactive)
z-score [2]: -0.954 (inactive)
mean signal [3]: 226 (inactive)

CC12CC[C@H]3[C@@H](CC=C4C[C@@H](O)CCC43C)[C@@H]1CCC2=O (stereo partly specified)
outcome [2]: inactive
mean signal [3]: 245 (inactive)

CC[C@H](c1cccc(O)c1)[C@@H](C)CN(C)C
red/green cell ratio (normalised) [1]: 0.92 (inactive)
normalised cell number [1, 11]: 1.05
normalised cell number [1, 12]: 0.96

C[C@@H]1[C@H](O)[C@@H](C)/C=C/C=C/CC/C=C/C=C/C=C/C=C/[C@H](OC2O[C@H](C)[C@@H](O)[C@H](N)[C@@H]2O)C[C@@H]2O[C@](O)(C[C@@H](O)[C@H](O)CC[C@@H](O)C[C@@H](O)C[C@@H](O)CC(=O)O[C@H]1C)C[C@H](O)[C@H]2C(=O)O (stereo partly specified)
red/green cell ratio (normalised) [1, 10]: 0.86 (inactive)
normalised cell number [1, 11]: 1.27
normalised cell number [1, 12]: 1.09

CC(C)(O)[C@@H]1[C@H]2OC(=O)[C@@H]1C1(O)C[C@H]3O[C@]34C(=O)O[C@H]2[C@]14C (stereo partly specified) (tested in a mixture with another compound)
outcome [2]: inactive
mean signal [3]: 237 (inactive)

N#Cc1c(Cl)nc(NC2CC2)c2ccccc12
red/green cell ratio (normalised) [1, 10]: 0.69 (inactive)
normalised cell number [1, 11]: 1.32
normalised cell number [1, 12]: 0.91

CCC(C)[C@H]1O[C@]2(C=C[C@@H]1C)C[C@@H]1C[C@@H](C/C=C(\C)[C@@H](OC3C[C@H](OC)C(O[C@H]4C[C@H](OC)[C@@H](O)[C@H](C)O4)[C@H](C)O3)[C@@H](C)/C=C/C=C3\COC4[C@H](O)C(C)=C[C@@H](C(=O)O1)[C@]34O)O2 (stereo partly specified)
red/green cell ratio (normalised) [1, 10]: 0.68 (inactive)
normalised cell number [1, 11]: 0.88
normalised cell number [1, 12]: 0.6

CC12CCC(=O)C[C@@H]1CC[C@@H]1[C@@H]2CCC2(C)[C@H]1CC[C@]2(C)O (stereo partly specified)
outcome [2]: inactive
mean signal [3]: 277 (inactive)

CC[C@H](C)/C=C(C)/C=C/C1=CC2=C(Cl)C(=O)[C@](C)(OC(C)=O)C(=O)C2=CO1
red/green cell ratio (normalised) [1, 10]: 1 (inactive)
normalised cell number [1, 11]: 0.96
normalised cell number [1, 12]: 0.96

C=Cc1cc(OC)c2c(c1)c(=O)oc1c2cc(OC)c2c(O)ccc([C@@H]3O[C@@H](C)[C@H](OC(C)=O)[C@H](N(C)C)[C@H]3O)c21
red/green cell ratio (normalised) [1, 10]: 0.75 (inactive)
normalised cell number [1, 11]: 0.41
normalised cell number [1, 12]: 0.31

CC(=O)OCC1=C(C(=O)O)N2C(=O)[C@@H](N)C2SC1 (stereo partly specified)
red/green cell ratio (normalised) [1]: 1.18 (inactive)
normalised cell number [1, 11]: 0.96
normalised cell number [1, 12]: 1.14

CC12CC[C@H]3[C@@H](CCC4=CC(=O)CC[C@@H]43)[C@@H]1CC[C@@H]2O (stereo partly specified)
outcome [2]: inactive
mean signal [3]: 225 (inactive)

C[C@]12[C@H](O)CC3C(CC[C@@H]4C[C@@H](O)CC[C@]34C)[C@@]1(O)CC[C@@H]2C1=CC(=O)OC1 (stereo partly specified)
red/green cell ratio (normalised) [1]: 0.53 (inactive)
normalised cell number [1, 11]: 0.38
normalised cell number [1, 12]: 0.2

CC12CCC(=O)C=C1CC[C@@H]1[C@@H]2CCC2(C)[C@H]1CC[C@]2(C)O (stereo partly specified)
outcome [2]: inactive
mean signal [3]: 283 (inactive)

COc1cc(O)c2c(=O)oc3cc(O)cc(C)c3c2c1
red/green cell ratio (normalised) [1, 10]: 0.9 (inactive)
normalised cell number [1, 11]: 1.19
normalised cell number [1, 12]: 1.07

CC12C/C(=C/O)C(=O)C[C@@H]1CC[C@@H]1[C@@H]2CCC2(C)[C@H]1CC[C@]2(C)O (stereo partly specified)
outcome [2]: inactive
mean signal [3]: 230 (inactive)

C[C@@H]1C(=O)OC2[C@H](O)C34[C@@H]5OC(=O)[C@@]3(OC3OC(=O)[C@H](O)[C@@]34[C@H](C(C)(C)C)[C@H]5O)[C@]21O (stereo partly specified)
red/green cell ratio (normalised) [1, 10]: 1.08 (inactive)
normalised cell number [1, 11]: 0.86
normalised cell number [1, 12]: 0.93

C/C1=C\[C@@H](C)C/C=C/[C@H]2[C@@H]3O[C@]3(C)[C@@H](C)[C@H]3[C@H](Cc4c[nH]c5ccccc45)NC(=O)[C@]32C(=O)/C=C/C(=O)[C@@H]1O
red/green cell ratio (normalised) [1, 10]: 0.89 (inactive)
normalised cell number [1, 11]: 1.11
normalised cell number [1, 12]: 1

C=C1C[C@@H]2[C@H](CCC3(C)C(=O)CC[C@@H]23)C2(C)C=CC(=O)C=C12 (stereo partly specified)
outcome [2]: inactive
mean signal [3]: 265 (inactive)

COc1cc(=O)oc(/C=C/C=C/C=C/C(C)=C/[C@@]2(C)O[C@@H](C)[C@@](C)(O)[C@@H]2O)c1C
red/green cell ratio (normalised) [1, 10]: 0.98 (inactive)
normalised cell number [1, 11]: 0.87
normalised cell number [1, 12]: 0.85

CC12Cc3cn[nH]c3C[C@@H]1CC[C@@H]1[C@@H]2CCC2(C)[C@H]1CC[C@]2(C)O (stereo partly specified)
outcome [2]: inactive
mean signal [3]: 229 (inactive)

CC[C@H]1CN2CCC1C[C@@H]2[C@H](O)c1ccnc2ccc(OC)cc12 (stereo partly specified)
red/green cell ratio (normalised) [1, 10]: 0.88 (inactive)
normalised cell number [1, 11]: 1.22
normalised cell number [1, 12]: 1.07

COc1cc([C@@H]2c3cc4c(cc3[C@H](OC(C)=O)C3COC(=O)[C@H]32)OCO4)cc(OC)c1OC (stereo partly specified)
red/green cell ratio (normalised) [1, 10]: 1.07 (inactive)
normalised cell number [1, 11]: 0.19
normalised cell number [1, 12]: 0.2

Oc1ccc2c3c1O[C@H]1c4[nH]c5ccccc5c4CC4(O)C(C2)N(CC2CC2)CC[C@]314 (stereo partly specified)
outcome [2]: inactive
mean signal [3]: 234 (inactive)

CC12CCC(=O)C=C1CC[C@@H]1[C@@H]2CCC2(C)[C@@H](O)CC[C@@H]12 (stereo partly specified)
outcome [2]: inactive
mean signal [3]: 263 (inactive)

CN1C(=O)c2ccccc2NC(=O)[C@@H]1Cc1ccccc1
red/green cell ratio (normalised) [1, 10]: 1.03 (inactive)
normalised cell number [1, 11]: 1.1
normalised cell number [1, 12]: 1.13

CN1CCc2cc3c(cc2[C@H]1C1OC(=O)c2c1ccc1c2OCO1)OCO3 (stereo partly specified)
red/green cell ratio (normalised) [1]: 1.02 (inactive)
normalised cell number [1, 11]: 0.99
normalised cell number [1, 12]: 1
activity remaining [9]: 121% (inactive)

C[C@]12CCC3C(CC[C@H]4C[C@H](O)CC[C@]34C)C1CCC2=O (stereo partly specified)
red/green cell ratio (normalised) [1]: 1.16 (inactive)
normalised cell number [1, 11]: 0.84
normalised cell number [1, 12]: 0.97

CCC(C)C(=O)O[C@@H]1C[C@@]2(C)[C@H](c3ccoc3)OC(=O)CC23OC2(C)OC34[C@H](OC(=O)C(C)C)C3(O)[C@@H](OC(=O)C5(C)OC5C)[C@@]5(C)C[C@]3(O)[C@@](C)([C@H]5CC(=O)OC)C14O2 (stereo partly specified)
red/green cell ratio (normalised) [1, 10]: 1.06 (inactive)
normalised cell number [1, 11]: 0.98
normalised cell number [1, 12]: 1.04

N#Cc1cc(I)c(O)c(I)c1
red/green cell ratio (normalised) [1, 10]: 1.04 (inactive)
normalised cell number [1, 11]: 1.08
normalised cell number [1, 12]: 1.12

c1ccc(S[C@@H]2OC3COC(c4ccccc4)OC3[C@H]3NC32)cc1 (stereo partly specified)
red/green cell ratio (normalised) [1, 10]: 0.98 (inactive)
normalised cell number [1, 11]: 1.08
normalised cell number [1, 12]: 1.06
